Results from PubChem BioAssay.

Assay: small-molecule microarray binders of probe aWnt5a, primary screen, biochemical, biotinylated probe, 635/667 nm fluorescence (AID 1113);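 also: score merges 667 nm fluorescence intensity with signal-to-noise per printed feature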
Conditions: higher = more signal

| Compound | composite z-score |
| --- | --- |
| CCc1cccc(NC(=O)O[C@H]2[C@H](OC(=O)Nc3ccc4c(c3)OCO4)[C@H](OC(=O)Nc3ccc4c(c3)OCO4)[C@@H](OC)O[C@@H]2CO)c1 | -0.0087 |
| C=C(COC)/C(=C/C[C@H](OC(=O)c1ccncc1)c1cccc(OCCO)c1)c1cnc2ccccc2c1 | -0.0944 |
| COCCn1c(C(=O)N2CCCC2)cc2c1C[C@H]1CN(C(=O)c3ccccc3)[C@@](Cc3ccccc3)(C(=O)OC)[C@@H]21 | 0.869 |
| O=C1C2C=CC(C(O)C(c3ccccc3)c3ccccc3)N(Nc3ccccc3)C2C(=O)N1c1ccccc1 (stereo unspecified) | -0.0051 |
| Cc1ccc(S(=O)(=O)N2[C@@H](c3ccccc3)C(C(=O)O)=CC[C@H]2c2ccc(C#N)cc2)cc1 | 0.0267 |
| C=CCC(OC(C)=O)[C@@H]1[C@@H](N(Cc2cc3ccccc3o2)C(=O)c2ccc(-c3ccccc3)cc2)c2cc(OCCCO)ccc2N1C(=O)c1ccc2ccccc2n1 (stereo partly specified) | 0.107 |
